This note sets out measurements from PubChem BioAssay.

Unmarked numbers belong to inactive results. Active and inactive are the calls of the source. Unless noted, no stated cut-off is given here; in the data, active means inhibition above about 33%; inactive means the rest.

The target of the first assay is Steroidogenic factor 1 (Homo sapiens) (UniProt Q13285). Description: inverse agonism at SF1 nuclear receptor – cell-based, luminescence, high throughput, counter-screen for LRH-1 inverse agonist project (AID 651614; in the data active means inhibition above about 44%;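 further: cells cotransfected with StAR promoter reporter and SF1 expression vector; 0% = vehicle on cells with receptor and 100% = vehicle on cells lacking receptor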). The note with it: cell-based SF1 luciferase reporter, at 3.6 µM, stronger effect = higher value.
Sequence of Steroidogenic factor 1 (Homo sapiens) (Q13285 whole entry, looked up): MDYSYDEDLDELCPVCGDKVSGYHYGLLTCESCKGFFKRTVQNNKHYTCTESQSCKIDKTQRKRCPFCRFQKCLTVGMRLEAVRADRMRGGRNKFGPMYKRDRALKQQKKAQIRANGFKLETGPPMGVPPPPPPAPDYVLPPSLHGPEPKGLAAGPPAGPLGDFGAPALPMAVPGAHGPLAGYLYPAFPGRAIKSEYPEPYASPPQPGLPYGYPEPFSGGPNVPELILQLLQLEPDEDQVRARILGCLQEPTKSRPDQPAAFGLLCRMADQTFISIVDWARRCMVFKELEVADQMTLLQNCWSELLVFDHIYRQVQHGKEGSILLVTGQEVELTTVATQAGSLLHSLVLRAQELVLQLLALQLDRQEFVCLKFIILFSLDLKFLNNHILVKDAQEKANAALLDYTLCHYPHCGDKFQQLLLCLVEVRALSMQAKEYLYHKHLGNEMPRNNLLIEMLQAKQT
With `COC(=O)c1ccc(N2CCCCC2)c(NC(=O)c2ccco2)c1`, the inhibition (usually the change of the read-out against control, counted positive when it falls) was 61.5% (active).
Turning to `Cc1ccc(Nc2nc(-c3cccnc3)nc3ccccc23)cc1`, the inhibition was 59.5% (active).
On the same count and under the same terms, with `Cc1ccc(C(O)(C(=O)NN(C(=O)c2ccccc2)c2ccccc2)c2ccc(C)cc2)cc1` the figure was 62.9% (active); with `CC(=O)COc1ccc2c(-c3cccc([N+](=O)[O-])c3)cc(=O)oc2c1`, 51.8% (active).
On the same count and under the same terms, with `O=C(Sc1cccc2cccnc12)c1ccccc1Br` the figure was 85.5% (active).
The same measure, in the same setting: in the case of `ClCc1ncc(-c2ccc(Cl)cc2)o1` it was 62.7% (active).
Consider `O=C(Cn1nnc2ccccc2c1=O)Nc1ccc2c(c1)CCC2`, for which the inhibition was 25.6%.
Turning to `C=CC[n+]1c(-c2ccc(Cl)cc2Cl)csc1Nc1c(C)n(C)n(-c2ccccc2)c1=O`, the inhibition was 61% (active).
As to `CCn1c(=O)oc2cc(NC(=O)CCl)ccc21`, the inhibition is 65.9% (active).
Take `O=C(Cn1ncc(Cl)c(Cl)c1=O)Nc1ccc2c(c1)OCO2`: the inhibition was 47.4% (active).
`COc1ccc(-c2nc(C(N)=O)c3[nH]c(=O)n(-c4cccc(Cl)c4)c3n2)cc1OC`: the inhibition was 56.5% (active).
Turning to `Cc1ccccc1-c1nnc(SCC(=O)Nc2cccc(C)c2C)o1`, the inhibition was 26.9%.
On to `CCCc1cc(=O)oc2cc(OCC(=O)NCCc3c[nH]c4ccc(OC)cc34)ccc12`, for which the inhibition was 40.4%.
With `CCCc1cc(=O)oc2cc(C)cc(OCC(=O)NC3CC3)c12`, the inhibition was 62.1% (active).
Regarding `O=C(c1ccccc1)c1cc(-c2ccccn2)c(N2CCOCC2)s1`, the inhibition was 63.4% (active).
On the same count and under the same terms, with `CCc1c(O)nc(SCC(=O)Nc2ccccc2C)n(-c2ccc(C)cc2)c1=O` the figure was 66% (active); with `CC1CCCC(C)N1C(=O)COC(=O)Cc1ccc(Cl)cc1` (stereo not given), 41.8%; with `O=[N+]([O-])c1ccc(-n2cnc3ccccc32)c([N+](=O)[O-])c1`, 62.1% (active).
Turning to `CCOc1cc2c(cc1OCC)C(c1ccc(OC)cc1)N(c1ccccc1)C(=O)C2` (stereo not given), the inhibition was -5%.
With `C=CCn1c(SCC(=O)Nc2ccccc2C)nc(O)cc1=O`, the inhibition is 52.2% (active).
As to `COc1ccc(CCNC(=O)COC(=O)C23CC4CC(CC(C4)C2)C3)cc1`, the inhibition was 48.7% (active).
Take `Cc1onc(-c2c(F)cccc2Cl)c1C(=O)c1ccccc1O`: the inhibition is 49.1% (active).
Same read-out and setting: in the case of `O=C(CCl)Nc1cccc(Oc2cnccn2)c1` it was 64.9% (active); in that of `O=C(CSc1nnc(CNC(=O)c2c(F)cccc2F)o1)Nc1ccc2c(c1)OCCO2`, 54.6% (active); in that of `O=C(NCc1cccnc1)c1cccn2c(=O)c3sccc3nc12`, 31.3%.
Turning to `COc1ccc(N2CC(C(=O)N/N=C/c3ccc(C)cc3)CC2=O)cc1` (stereo not given), the inhibition was 29.4%.
For `Cc1cc(/C=N/NC(N)=S)c(C)n1-c1ccc(Cl)c(Cl)c1`, the inhibition was 39.2%.
Same read-out and setting: with `O=C1c2cc(F)ccc2-n2c1nc1ccccc1c2=O` the figure was 73.9% (active); with `Cn1cccc1C(=O)OCC(=O)NCCCc1ccccc1`, 44.4% (active).
With `COc1ccc(-n2c(/C=C(\C)O)nc(=O)c3c(C)cc(C)nc32)cc1`, the inhibition is 37.2%.
With `Cc1ccc(C(=O)Nc2sc3c(c2C(=O)O)CCCCC3)o1`, the inhibition is 69.9% (active).
As for `COc1ccc(CCNC(=O)COC(=O)c2cccn2C)cc1`, the inhibition was 46.3% (active).
Turning to `CCCN(CC(=O)Nc1ccc(C(N)=O)cc1)CC(=O)Nc1ccccc1C`, the inhibition was 53.9% (active).
In the case of `CN1CCN(c2ccc(S(=O)(=O)N3CCCCC3)cc2NC(=O)COc2ccc([N+](=O)[O-])cc2)CC1`, the inhibition is 53.1% (active).
Turning to `CC(O)(c1cccnc1)c1nc(-c2cccc(C#N)c2)cs1` (stereo not given), the inhibition is 54% (active).
In the case of `CN1CCN(/N=C/c2nc(-c3cccc([N+](=O)[O-])c3)n3ccccc23)CC1`, the inhibition is 42.2%.
`COC(=O)c1ccc(NC(=O)CN2CCN(c3ccc(Cl)cc3)CC2)cc1`: the inhibition was 45.8% (active).
With `Cc1c(NC(=O)c2cc(-c3cccs3)nc3ccccc23)c(=O)n(-c2ccccc2)n1C`, the inhibition is 18%.
Turning to `COc1ccc(CCNC(=O)CN2C(=O)NC3(CCCCC3)C2=O)cc1`, the inhibition is 54% (active).
Still for that read-out and setting: in the case of `C#CCN(C[C@@H]1[C@@H](OC(=O)NCc2ccc(OC)c(OC)c2)[C@@H](OC(=O)NCc2ccc(OC)c(OC)c2)CN(C(=O)OC(C)C)N1C(=O)OC(C)C)S(=O)(=O)c1ccc(C)cc1` it was 30.1%.

Tested on in another assay: not listed separately
The experiment in a line: compounds suppressing VP16-driven luciferase signal – cell-based, luminescence, high throughput, counter-screen for LRH-1 inverse agonist project (AID 651615). As to conditions: Gal4-VP16 luciferase reporter cells, at 3.6 µM, stronger effect = higher value. Background: A counterscreen serves to expose hits that act by an unwanted route or on another target.
Turning to `COC(=O)c1ccc(N2CCCCC2)c(NC(=O)c2ccco2)c1`, the inhibition was 4.64%.
As for `Cc1ccc(Nc2nc(-c3cccnc3)nc3ccccc23)cc1`, the inhibition was 14%.
Same read-out and setting: in the case of `Cc1ccc(C(O)(C(=O)NN(C(=O)c2ccccc2)c2ccccc2)c2ccc(C)cc2)cc1` it was 12.3%; in that of `CC(=O)COc1ccc2c(-c3cccc([N+](=O)[O-])c3)cc(=O)oc2c1`, 0.45%.
As to `O=C(Sc1cccc2cccnc12)c1ccccc1Br`, the inhibition was 88% (active).
Regarding `ClCc1ncc(-c2ccc(Cl)cc2)o1`, the inhibition is -28.8%.
In the case of `O=C(Cn1nnc2ccccc2c1=O)Nc1ccc2c(c1)CCC2`, the inhibition is 0.93%.
`C=CC[n+]1c(-c2ccc(Cl)cc2Cl)csc1Nc1c(C)n(C)n(-c2ccccc2)c1=O`: the inhibition is 27.5%.
With `CCn1c(=O)oc2cc(NC(=O)CCl)ccc21`, the inhibition is -54.9%.
In the case of `O=C(Cn1ncc(Cl)c(Cl)c1=O)Nc1ccc2c(c1)OCO2`, the inhibition was -13.7%.
`COc1ccc(-c2nc(C(N)=O)c3[nH]c(=O)n(-c4cccc(Cl)c4)c3n2)cc1OC`: the inhibition is -5.48%.
In the case of `Cc1ccccc1-c1nnc(SCC(=O)Nc2cccc(C)c2C)o1`, the inhibition was -3.77%.
On to `CCCc1cc(=O)oc2cc(OCC(=O)NCCc3c[nH]c4ccc(OC)cc34)ccc12`, for which the inhibition was -23.9%.
Consider `CCCc1cc(=O)oc2cc(C)cc(OCC(=O)NC3CC3)c12`, for which the inhibition was -6.08%.
On to `O=C(c1ccccc1)c1cc(-c2ccccn2)c(N2CCOCC2)s1`, for which the inhibition was 0.02%.
As to `CCc1c(O)nc(SCC(=O)Nc2ccccc2C)n(-c2ccc(C)cc2)c1=O`, the inhibition is -1.84%.
As to `CC1CCCC(C)N1C(=O)COC(=O)Cc1ccc(Cl)cc1` (stereo not given), the inhibition is 0.05%.
On to `O=[N+]([O-])c1ccc(-n2cnc3ccccc32)c([N+](=O)[O-])c1`, for which the inhibition was 9.79%.
Turning to `CCOc1cc2c(cc1OCC)C(c1ccc(OC)cc1)N(c1ccccc1)C(=O)C2` (stereo not given), the inhibition was -4.52%.
With `C=CCn1c(SCC(=O)Nc2ccccc2C)nc(O)cc1=O`, the inhibition was -13.2%.
The same measure, in the same setting: in the case of `COc1ccc(CCNC(=O)COC(=O)C23CC4CC(CC(C4)C2)C3)cc1` it was 1.82%.
With `Cc1onc(-c2c(F)cccc2Cl)c1C(=O)c1ccccc1O`, the inhibition is -0.7%.
For the compound `O=C(CCl)Nc1cccc(Oc2cnccn2)c1`, the inhibition is -26.5%.
Regarding `O=C(CSc1nnc(CNC(=O)c2c(F)cccc2F)o1)Nc1ccc2c(c1)OCCO2`, the inhibition is -8.58%.
On to `O=C(NCc1cccnc1)c1cccn2c(=O)c3sccc3nc12`, for which the inhibition is 1.7%.
On the same count and under the same terms, with `COc1ccc(N2CC(C(=O)N/N=C/c3ccc(C)cc3)CC2=O)cc1` (stereo not given) the figure was 19.5%.
As for `Cc1cc(/C=N/NC(N)=S)c(C)n1-c1ccc(Cl)c(Cl)c1`, the inhibition was 22.5%.
As for `O=C1c2cc(F)ccc2-n2c1nc1ccccc1c2=O`, the inhibition is 67.9% (active).
As to `Cn1cccc1C(=O)OCC(=O)NCCCc1ccccc1`, the inhibition was -22%.
In the case of `COc1ccc(-n2c(/C=C(\C)O)nc(=O)c3c(C)cc(C)nc32)cc1`, the inhibition was 16.7%.
`Cc1ccc(C(=O)Nc2sc3c(c2C(=O)O)CCCCC3)o1`: the inhibition is 45.4% (active).
On to `COc1ccc(CCNC(=O)COC(=O)c2cccn2C)cc1`, for which the inhibition was -13.7%.
As for `CCCN(CC(=O)Nc1ccc(C(N)=O)cc1)CC(=O)Nc1ccccc1C`, the inhibition was 6.63%.
On to `CN1CCN(c2ccc(S(=O)(=O)N3CCCCC3)cc2NC(=O)COc2ccc([N+](=O)[O-])cc2)CC1`, for which the inhibition is 4.16%.
On to `CC(O)(c1cccnc1)c1nc(-c2cccc(C#N)c2)cs1` (stereo not given), for which the inhibition is 7.33%.
As for `CN1CCN(/N=C/c2nc(-c3cccc([N+](=O)[O-])c3)n3ccccc23)CC1`, the inhibition was 3.29%.
`COC(=O)c1ccc(NC(=O)CN2CCN(c3ccc(Cl)cc3)CC2)cc1`: the inhibition was 2.51%.
On the same count and under the same terms, in the case of `Cc1c(NC(=O)c2cc(-c3cccs3)nc3ccccc23)c(=O)n(-c2ccccc2)n1C` it was 2.7%; in that of `COc1ccc(CCNC(=O)CN2C(=O)NC3(CCCCC3)C2=O)cc1`, -6.08%; in that of `C#CCN(C[C@@H]1[C@@H](OC(=O)NCc2ccc(OC)c(OC)c2)[C@@H](OC(=O)NCc2ccc(OC)c(OC)c2)CN(C(=O)OC(C)C)N1C(=O)OC(C)C)S(=O)(=O)c1ccc(C)cc1`, 10.3%.
